TDP1 cell noCPT: qHTS for Inhibitors of human tyrosyl-DNA phosphodiesterase 1 (TDP1): qHTS in cells in absence of CPT. DT40 Tdp1-/- hTDP1 cells, no CPT, ATP luminescence, 48 h. actives 15% (n = 420,000). Potency, µM (highest dose often 46.2 µM), inactives show at the highest dose activity change, negative = growth inhibition, actives largely listed as inhibitors; also: potency is read from the fitted curve at half-maximal effect; nearly all actives have a fitted effect of over 55% in size
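Stably hTDP1-transfected Tdp1-null chicken DT40 cells were treated with library compounds minus camptothecin and grown for at least 48 hr at 37 °C, after which cellular ATP was quantified by luminescence.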
HT1080NT lethal: kills 2HG-producing HT-1080-NT fibrosarcoma cells | HT-1080-NT fibrosarcoma viability, CellTiter-Glo ATP luminescence, 48 h | Potency, µM (top dose mostly 46.1 µM), inactives show top-dose activity, negative = less viability, usual class: cytotoxic | actives 1.6% (n = 360,000);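 also: NT is the 2HG producing partner of a matched IDH1 knockdown line; potency is read from the fitted curve at half-maximal effect; 0% = DMSO-treated cells and -100% = media-only wells without cells; nearly all actives have a fitted effect of over 55% in size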
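A 48-hour cytotoxicity screen used HT-1080-NT cells plated 2 hours before compound delivery. ATP-based CellTiter-Glo luminescence measured viability, normalized to DMSO and no-cell controls.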
uPA surface inh: cell surface uPA generation inhibition | actives 0.31% (n = 330,000) | cell surface uPA generation assay, qHTS | AID 540303 | Potency, µM (series often up to 38.3 µM), for the others: at the highest dose activity change, negative = inhibition, actives largely listed as inhibitors; active = well fitted inhibition curve with a large enough effect; inconclusive = small, poorly fitted or top-dose-only effect; inactive = no such curve, though single readings can be large or run the other way; tested in mouse RAW 264.7 cells; also: potency is read from the fitted curve at half-maximal effect; nearly all actives have a fitted effect of over 55% in size
HT1080 IDH1KD tx: HT-1080 IDH1 knockdown cell toxicity (counter line); Potency, µM (top dose mostly 46.1 µM), for inactives: at the top dose activity, negative = toxicity, most hits filed as cytotoxic; HT-1080 IDH1 knockdown viability, ATP luminescence, 48 h; actives 2% (n = 360,000); AID 686971;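 also: potency is read from the fitted curve at half-maximal effect; 0% = DMSO wells and -100% = cell-free medium wells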
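Knockdown cells (IDH1KD HT-1080) received compounds 2 h after plating at 750 cells/well and were kept 48 h at 37 °C in 5% FBS RPMI. A CellTiter-Glo luminescence read gave % activity for curve fitting.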
DT40 TDP1 CPT: DT40-hTDP1 cell growth loss with CPT; actives 12% (n = 420,000); chicken DT40 Tdp1-/-;hTDP1 cells + 20 nM CPT, ATP luminescence, 48 h; Potency, µM (doses to about 46.2 µM), without a hit: top-dose activity change, negative = growth inhibition, most hits filed as inhibitors; also: potency is read from the fitted curve at half-maximal effect; nearly all actives have a fitted effect of over 55% in size
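Chicken DT40 Tdp1-/- cells stably complemented with human TDP1 were seeded at 400 cells/well in medium containing 20 nM camptothecin, exposed to pin-transferred compounds, and grown at 37 °C for at least 48 hr. Viability was read as ATP luminescence.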
IL-1B inflam inh: inflammasome signaling inhibition, IL-1 beta readout; AID 743279; THP-1 LPS/ATP IL-1B secretion, AlphaLISA, 16 h; hits give low values; actives 4.7% (n = 360,000); activity change, % at 57.5 µM; in the data active = activity change below about -50%; inconclusive = mostly about -30% to -49%
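Secreted IL-1B measured by AlphaLISA bead assay after 16 h compound exposure of THP-1 cells; compounds (final up to 57.5 uM) added 1 h before LPS (250 ng/mL) and ATP (1.25 mM) stimulation; lower signal means less secretion.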
* = called active by the depositor; [ ] = dose if it differs, or a comment. Sampled rows, rich in hits. Any-hit rate of the full collection: about 19%. Unless noted, calls follow the shape of the dose curve; as a rule, active = well fitted curve in the direction sought with a large enough effect; inconclusive = small, poorly fitted or top-dose-only effect, or another doubt; inactive = no such curve, though single readings can be large; an effect the other way counts as inactive or inconclusive. Unless noted, % is scaled to controls: 0 for no effect and ±100 for the full control effect.

Cc1cc(NC(=O)C(C)SCC(=O)Nc2ccccc2N2CCCC2)no1 (centres undefined) was read as TDP1 cell noCPT inconclusive, HT1080NT lethal 17.9%, uPA surface inh 14.1%, HT1080 IDH1KD tx 11.6%, DT40 TDP1 CPT inconclusive and IL-1B inflam inh 21.6.
CC(C)C[C@@H](CNC(=O)OC(C)(C)C)NC(=O)c1nc[nH]c1C(=O)N[C@@H](CC(C)C)C(=O)CNC[C@H](CC(C)C)NC(=O)c1nc[nH]c1C(=O)N[C@@H](Cc1c[nH]c2ccccc12)C(=O)OC(C)(C)C was read as TDP1 cell noCPT 18.4µM*, HT1080NT lethal inconclusive, uPA surface inh 20.4%, HT1080 IDH1KD tx -6.2%, DT40 TDP1 CPT inconclusive and IL-1B inflam inh -3.2.
`O=C(CSc1ccc2nnc(CCNS(=O)(=O)c3ccccc3)n2n1)Nc1nc2ccccc2s1` gave TDP1 cell noCPT inconclusive, HT1080NT lethal -12.5%, uPA surface inh -8.6%, HT1080 IDH1KD tx -21.4%, DT40 TDP1 CPT inconclusive and IL-1B inflam inh -13.6.
Cc1cc(C)cc(NC(=O)[C@H](NC(=O)[C@@H]2Cc3ccccc3CN2)c2ccccc2)c1 was read as TDP1 cell noCPT 25.9µM*, HT1080NT lethal inconclusive, uPA surface inh -0.1%, HT1080 IDH1KD tx inconclusive, DT40 TDP1 CPT inconclusive and IL-1B inflam inh 11.8.
For COc1ccccc1C1(O)CCN(CC(=O)Nc2nc(-c3ccccc3)cs2)CC1 the results were TDP1 cell noCPT inconclusive, HT1080NT lethal -20.6%, uPA surface inh 1.3%, HT1080 IDH1KD tx inconclusive, DT40 TDP1 CPT -18.5% and IL-1B inflam inh -62.2*.
For Cc1cc(NC(=O)c2cc(-c3ccccn3)nc3ccccc23)no1 the results were TDP1 cell noCPT -21.2%, HT1080NT lethal -3.6%, uPA surface inh -1.9%, HT1080 IDH1KD tx -0.7%[9.24 µM], DT40 TDP1 CPT -6.8% and IL-1B inflam inh 4.7.
`Cc1ccc(Cl)cc1N1CCN(C(=O)CCS(=O)(=O)c2ccc3c(c2)NC(=O)CO3)CC1` gave TDP1 cell noCPT 10.3µM*, HT1080NT lethal -21.6%, uPA surface inh 0.3%, HT1080 IDH1KD tx -11.3%, DT40 TDP1 CPT inconclusive and IL-1B inflam inh -52.9*.
COc1ccc(C(=O)Nc2cccc(NC(=O)c3cccs3)c2)cc1OC was read as TDP1 cell noCPT 13µM*, HT1080NT lethal 3.0%, uPA surface inh 3.9%, HT1080 IDH1KD tx -14.6%, DT40 TDP1 CPT 14.6µM* and IL-1B inflam inh inconclusive.
O=C(CCC(=O)c1ccc(Cl)cc1)OCc1nc2ccsc2c(=O)[nH]1 was read as TDP1 cell noCPT -2.5%, HT1080NT lethal 1.2%, uPA surface inh 0.5%, HT1080 IDH1KD tx -4.9%, DT40 TDP1 CPT -17.1% and IL-1B inflam inh 15.7.
For COc1ccc(Nc2c3c(nc4ccccc24)CCCC3)cc1OC the results were TDP1 cell noCPT inconclusive, HT1080NT lethal inconclusive, uPA surface inh -6.9%, HT1080 IDH1KD tx inconclusive, DT40 TDP1 CPT inconclusive and IL-1B inflam inh -17.9.
FC(F)(F)c1nc2ccccc2n2c(-c3ccc(Cl)cc3)nnc12 was read as TDP1 cell noCPT 11.6µM*, HT1080NT lethal 5.8µM*, uPA surface inh -10.2%, HT1080 IDH1KD tx 4.61µM*, DT40 TDP1 CPT 7.31µM* and IL-1B inflam inh inconclusive.
For O=C(COc1ccc(C(=O)c2ccc(F)cc2)cc1)NCc1ccc(F)cc1 the results were TDP1 cell noCPT 4.61µM*, HT1080NT lethal inconclusive, uPA surface inh -10.2%, HT1080 IDH1KD tx inconclusive, DT40 TDP1 CPT 3.26µM* and IL-1B inflam inh 5.9.
COc1cccc(-c2csc(N3CCN(C(=S)Nc4ccccc4Cl)CC3)n2)c1 was read as TDP1 cell noCPT inconclusive, HT1080NT lethal inconclusive, uPA surface inh -18.7%, HT1080 IDH1KD tx -22.8%, DT40 TDP1 CPT -9.1% and IL-1B inflam inh -8.8.
CCOC(=O)C1=C(O)/C(=C/c2ccc(CNC(=O)C(=O)Nc3ccc(C)cc3)o2)N=C1C was read as TDP1 cell noCPT 6.51µM*, HT1080NT lethal 11.0%, uPA surface inh 1.0%, HT1080 IDH1KD tx 9.7%, DT40 TDP1 CPT inconclusive and IL-1B inflam inh 0.5.
`O=C(CNC(=O)N1CC(=O)Nc2ccccc21)NCCc1c[nH]c2ccccc12` gave TDP1 cell noCPT 0.0%, HT1080NT lethal -2.0%, uPA surface inh 12.9%, HT1080 IDH1KD tx -3.4%, DT40 TDP1 CPT -2.8% and IL-1B inflam inh -22.1.
CC(C)NC(=O)c1cc(C2CCCCN2C(=O)c2ccc(C#N)cc2)on1 (centres undefined) was read as TDP1 cell noCPT 0.5%, HT1080NT lethal 6.4%, HT1080 IDH1KD tx 24.3%, DT40 TDP1 CPT inconclusive and IL-1B inflam inh 0.8.
`COc1ccc(Nc2nc3c(S(=O)(=O)c4ccccc4)nnn3c3ccc(Cl)cc23)cc1OC` gave TDP1 cell noCPT -0.3% and DT40 TDP1 CPT 0.2%.
